Data reported in PubChem BioAssay (Tox21).
Values joined by “and” are separate entries in the source; they are usually repeats but may differ in a detail not shown here. Equal values may be shown once. A number with no mark means an inactive call. Results filed as inconclusive are left out. Where a call stands in place of a potency, no number is given. Active and inactive are the calls of the source. Unless noted, calls follow the shape of the dose curve; as a rule, active = well fitted curve in the direction sought with a large enough effect in the repeat runs; inconclusive = weak or mixed curves; inactive = no such curve, though single readings can be large; an effect the other way counts as inactive or inconclusive.

Tests used:
[1] = Caspase-3/7 induction in HepG2 cells by small molecules, qHTS assay (AID 1346978); also: nearly all actives have a fitted effect of over 15% in size
In short: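 Wild-type HepG2 cells, 2,000/well, settled 5 hr at 37 C and 5% CO2, then compound-treated for 17 hr; caspase-3/7 activity read by luminescent Caspase-Glo 3/7 after 30 min at room temperature.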

[2] = Caspase-3/7 induction in CHO-K1 cells by small molecules, qHTS cell viability counter screen (AID 1346979); also: nearly all actives have a fitted effect of over 35% in size; also: potency is read from the fitted curve at half-maximal effect
In short: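 CHO-K1 wt, 1,500 cells/well; 5hr pre-incubation 37C/5% CO2; compound pin transfer (DMSO); 16hr exposure; CellTiter-Fluor added, 1hr, fluorescence read.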

[3] = Caspase-3/7 induction in HepG2 cells by small molecules, qHTS cell viability counter screen (AID 1346981); also: nearly all actives have a fitted effect of over 30% in size; also: potency is read from the fitted curve at half-maximal effect
In short: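 Viability determined by CellTiter-Fluor fluorescence in HepG2 wells also used for the luminescent Caspase-Glo 3/7 read. Compounds were present for 16 hr at 37 C, 5% CO2 before reagent addition.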

[4] = target: Nuclear receptor subfamily 1 group I member 2 (Homo sapiens) (UniProt O75469); experiment: Human pregnane X receptor (PXR) small molecule agonists, qHTS assay (AID 1346982); also: nearly all actives have a fitted effect of over 35% in size; also: potency is read from the fitted curve at half-maximal effect
Sequence of Nuclear receptor subfamily 1 group I member 2 (Homo sapiens) (O75469 whole entry, looked up): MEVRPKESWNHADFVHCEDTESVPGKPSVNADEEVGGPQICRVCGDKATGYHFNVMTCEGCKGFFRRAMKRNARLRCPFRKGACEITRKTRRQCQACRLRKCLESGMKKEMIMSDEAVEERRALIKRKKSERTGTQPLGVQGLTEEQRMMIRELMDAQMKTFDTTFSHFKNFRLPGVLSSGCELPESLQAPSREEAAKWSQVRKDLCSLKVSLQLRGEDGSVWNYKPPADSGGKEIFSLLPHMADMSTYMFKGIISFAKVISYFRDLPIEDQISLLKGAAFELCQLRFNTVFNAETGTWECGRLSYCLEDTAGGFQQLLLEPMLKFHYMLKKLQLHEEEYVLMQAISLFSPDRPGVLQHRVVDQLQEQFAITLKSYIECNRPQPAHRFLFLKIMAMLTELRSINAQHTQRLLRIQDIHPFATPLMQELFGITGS
In short: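 Compound-induced hPXR transactivation of a CYP3A4 luciferase reporter was scored in HepG2 PXR-Luc cells over 24 hr at 37 C, 5% CO2, by luminescence.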

[5] = target: Acetylcholinesterase (Homo sapiens) (UniProt P22303); experiment: Acetylcholinesterase (AChE) small molecule antagonists: colormetric cell-based qHTS assay (AID 1347395; calls by dose curve; also: nearly all actives have a fitted effect of over 30% in size)
Sequence of Acetylcholinesterase (Homo sapiens) (P22303 whole entry, looked up): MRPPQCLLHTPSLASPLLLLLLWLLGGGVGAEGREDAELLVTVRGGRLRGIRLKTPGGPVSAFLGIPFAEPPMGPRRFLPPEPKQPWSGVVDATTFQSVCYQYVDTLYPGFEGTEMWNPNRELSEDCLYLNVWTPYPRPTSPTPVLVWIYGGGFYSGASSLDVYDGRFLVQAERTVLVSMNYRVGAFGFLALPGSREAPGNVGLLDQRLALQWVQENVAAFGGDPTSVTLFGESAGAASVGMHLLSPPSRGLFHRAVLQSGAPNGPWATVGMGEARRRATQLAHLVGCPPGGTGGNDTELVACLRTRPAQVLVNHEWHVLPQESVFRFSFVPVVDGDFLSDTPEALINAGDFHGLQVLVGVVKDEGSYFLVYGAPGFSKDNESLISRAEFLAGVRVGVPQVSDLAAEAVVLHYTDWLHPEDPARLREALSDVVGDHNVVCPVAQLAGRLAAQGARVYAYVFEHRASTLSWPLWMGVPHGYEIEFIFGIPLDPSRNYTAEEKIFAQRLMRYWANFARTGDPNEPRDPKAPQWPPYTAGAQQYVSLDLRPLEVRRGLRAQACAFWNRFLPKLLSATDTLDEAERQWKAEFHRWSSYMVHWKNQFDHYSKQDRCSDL
In short: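 SH-SY5Y cells; cpd 30 min 37 C; + DTNB/acetylthiocholine, 90 min 37 C; colorimetric thiocholine read; qHTS.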

[6] = target: Acetylcholinesterase (Homo sapiens) (UniProt P22303); experiment: Acetylcholinesterase (AChE) small molecule antagonists: enzyme-based qHTS assay (AID 1347397; calls by dose curve; also: nearly all actives have a fitted effect of over 55% in size); settings: Potency: AChE enzyme activity inhibition
In short: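 Recombinant human AChE (50 mU/mL) preincubated with compound 30 min at room temperature; acetylthiocholine plus DTNB then added, and thiocholine formation read colorimetrically after 10 min at room temperature. DMSO served as vehicle control.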

[7] = target: Acetylcholinesterase (Homo sapiens) (UniProt P22303); experiment: Acetylcholinesterase (AChE) small molecule antagonists: fluorescence cell-based qHTS assay (AID 1347398; calls by dose curve; also: nearly all actives have a fitted effect of over 50% in size); settings: Potency: AChE activity
In short: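 SH-SY5Y cells (2000/well), attached overnight, incubated with compound 30 min at 37 C. Acetylthiocholine plus Thiolite Green then added for 40 min at room temperature. Thiocholine fluorescence (Ex/Em 490/520 nm) reports cellular AChE activity.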

[8] = Caspase-3/7 induction in CHO-K1 cells by small molecules, qHTS assay (AID 1346980); also: nearly all actives have a fitted effect of over 15% in size
In short: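 Wild-type CHO-K1 cells exposed to compounds for 17hr at 37 C, 5% CO2. Caspase-3/7 activity then measured by Caspase-Glo 3/7 luminescence after 30min at room temperature.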

[9] = target: Nuclear receptor subfamily 1 group I member 2 (Homo sapiens) (UniProt O75469); experiment: CYP3A4 induction through human pregnane X receptor (PXR) by small molecules, qHTS assay (AID 1346984); also: nearly all actives have a fitted effect of over 40% in size
In short: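 Readings come from a luciferase reporter: DPX-2 cells, which are HepG2 cotransfected with PXR and a CYP3A4-promoter construct, were exposed to test compounds for 24 h at 37C before One-Glo detection.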

[10] = target: Nuclear receptor subfamily 1 group I member 2 (Homo sapiens) (UniProt O75469); experiment: Human pregnane X receptor (PXR) activation by small molecules, qHTS assay (AID 1346985); also: nearly all actives have a fitted effect of over 40% in size; also: potency is read from the fitted curve at half-maximal effect
In short: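 DPX-2 cells (HepG2 co-transfected with a PXR response element and a CYP3A4-promoter luciferase construct) were seeded at 2,000 per well, rested 5 hr at 37C, then exposed to DMSO-dissolved compounds for 24 hr. Activation was read as luciferase luminescence.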

Row | Compound | Potency [1] | Potency [2] | Potency [3] | Potency [4] | Potency [5] | Potency [6] | Potency [7] | Potency [8] | Potency [9] | Potency [10]
1 | COc1ccc(N)cc1N | inactive | 22.4 µM (active) and 29.4 µM (active) | 56.2 µM (active) | 11.2 µM (active) and 33 µM (active) | inactive | inactive | inactive | – | – | –
2 | Oc1ccc2ccc3cccc4ccc1c2c34 | inactive | inactive | inactive | – | inactive | – | inactive | inactive | – | –
3 | C[C@]12Cc3nonc3C[C@@H]1CC[C@@H]1[C@@H]2CC[C@@]2(C)[C@H]1CC[C@]2(C)O | inactive | 11.9 µM (active) | inactive | 29.8 µM (active) | inactive | inactive | inactive | – | inactive | inactive
4 | CCN | inactive | inactive | inactive | inactive | inactive | inactive | inactive | – | – | –
5 | O=C(CCl)Nc1ccccc1 | inactive | 54.5 µM (active) | – | – | inactive | inactive | inactive | inactive | – | –
6 | CC(=O)[O-].CC(=O)[O-].[Hg+2] | inactive | 2.43 µM (active) | 19.3 µM (active) | – | – | – | – | – | – | –
7 | Clc1ccc(CCC(Cn2ccnc2)Sc2c(Cl)cccc2Cl)cc1 (stereo unspecified) | inactive | 11.9 µM (active) | – | 4.22 µM (active) | inactive | – | inactive | inactive | inactive | 4.47 µM (active)
8 | N#Cc1ccccc1N | inactive | inactive | inactive | inactive | inactive | inactive | inactive | – | – | –
9 | Nc1ccc([N+](=O)[O-])cc1Cl | inactive | 61.1 µM (active) | – | inactive | inactive | inactive | inactive | inactive | – | –
10 | C[C@]12CC[C@H](O)C[C@H]1CC[C@@H]1[C@@H]2C[C@@H](O)[C@]2(C)[C@@H](C3=CC(=O)OC3)CC[C@]12O | inactive | inactive | – | 2.17 µM (active) | – | inactive | inactive | inactive | – | –
11 | Nc1ccc(Sc2ccc(N)cc2)cc1 | inactive | inactive | – | 34.4 µM (active) | inactive | inactive | inactive | inactive | – | –
12 | O=C(Cl)c1ccc(Cl)cc1 | inactive | inactive | inactive | inactive | inactive | inactive | inactive | – | – | –
13 | CC(C)CCCCCOC(=O)c1ccccc1C(=O)OCCCCCC(C)C | inactive | 60.4 µM (active) | – | – | inactive | inactive | inactive | inactive | – | –
14 | N#CCCC(Br)(C#N)CBr (stereo unspecified) | inactive | 30.6 µM (active) | – | – | – | – | inactive | inactive | – | –
15 | CCCN(CCC)CCc1c[nH]c2ccccc12 | inactive | inactive | inactive | – | inactive | inactive | inactive | inactive | – | –
16 | CCCCOP(=O)(CCCC)OCCCC | inactive | inactive | – | inactive | – | inactive | inactive | inactive | – | –
17 | CCS(=O)(=O)c1cccnc1S(=O)(=O)NC(=O)Nc1nc(OC)cc(OC)n1 | inactive | inactive | inactive | – | inactive | – | inactive | inactive | – | –
18 | CC(C)(C)c1ccc(CSc2cnn(C(C)(C)C)c(=O)c2Cl)cc1 | inactive | 0.0172 µM (active) | – | – | – | inactive | inactive | inactive | – | –
19 | Oc1ccc(C(=C(Cl)Cl)c2ccc(O)cc2)cc1 | inactive | 61 µM (active) | – | 61 µM (active) | inactive | – | inactive | inactive | – | –

Row | Compound | Potency [1] | Potency [2] | Potency [3] | Potency [4] | Potency [5] | Potency [6] | Potency [7] | Potency [8] | Potency [9] | Potency [10]
20 | CC(=[OH+])/C=C(/C)[O-].CC(=[OH+])/C=C(\C)[O-].CC(=[OH+])/C=C(\C)[O-].[Fe] | inactive | inactive | inactive | – | inactive | – | inactive | inactive | – | –
21 | [CH3][Hg][Cl] | inactive | 7.67 µM (active) | – | inactive | inactive | inactive | inactive | inactive | – | –
22 | Cl/C=C\CCl | inactive | inactive | inactive | inactive | inactive | inactive | inactive | – | – | –
23 | CCOCn1c(-c2ccc(Cl)cc2)c(C#N)c(Br)c1C(F)(F)F | inactive | 2.73 µM (active) | – | 1.37 µM (active) | – | – | inactive | inactive | – | –
24 | Clc1ccc(Oc2ccccc2)cc1 | inactive | inactive | inactive | – | inactive | inactive | inactive | inactive | – | –
25 | CCCCN(CCCC)C(=S)[S-].CCCCN(CCCC)C(=S)[S-].[Zn+2] | inactive | 21.7 µM (active) | – | – | – | – | inactive | inactive | – | –
26 | C=CCC1=C(C)C(OC(=O)C2C(C=C(C)C)C2(C)C)CC1=O (stereo unspecified) | inactive | 55.3 µM (active) | – | 10.3 µM (active) | inactive | – | – | inactive | – | –
27 | Clc1ccc(CSC(Cn2ccnc2)c2ccc(Cl)cc2Cl)cc1 (stereo unspecified) | inactive | 18.8 µM (active) | – | 9.44 µM (active) | inactive | – | inactive | inactive | inactive | –
28 | CC(C)(C)C(O)C(Oc1ccc(-c2ccccc2)cc1)n1cncn1 (stereo unspecified) | inactive | 61.1 µM (active) | – | 19.3 µM (active) | inactive | inactive | inactive | inactive | – | –
29 | CC1(C)[C@H](C(=O)O[C@H](C#N)c2cccc(Oc3ccccc3)c2)[C@@H]1/C=C(\Cl)C(F)(F)F | inactive | inactive | inactive | – | inactive | inactive | inactive | inactive | – | –
30 | NC(=O)c1ccc(N)nc1 | inactive | 2.73 µM (active) | inactive | inactive | inactive | inactive | inactive | – | – | –
31 | CC1(C)CC/C(=C/c2ccc(Cl)cc2)C1(O)Cn1cncn1 (stereo unspecified) | inactive | – | inactive | 12.1 µM (active) | inactive | inactive | inactive | inactive | – | –
32 | O=[N+]([O-])c1ccc2ccc3cccc4ccc1c2c34 | inactive | 43.2 µM (active) | 27.3 µM (active) | 21.7 µM (active) | inactive | – | inactive | – | – | –
33 | CCOC(=O)CC(=O)CCl | inactive | – | inactive | inactive | inactive | inactive | inactive | inactive | – | –
34 | COC(=O)N(C(=O)N1CO[C@@]2(C(=O)OC)Cc3cc(Cl)ccc3C2=N1)c1ccc(OC(F)(F)F)cc1 | inactive | – | inactive | 1.67 µM (active) | inactive | inactive | inactive | inactive | – | –
35 | CC(C)(C)OO | inactive | inactive | inactive | – | inactive | inactive | inactive | – | – | –
36 | COC(=O)N(C(=O)N1COC2(C(=O)OC)Cc3cc(Cl)ccc3C2=N1)c1ccc(OC(F)(F)F)cc1 (stereo unspecified) | inactive | – | inactive | 10.6 µM (active) | inactive | inactive | inactive | inactive | – | –
37 | Cc1ccc(CCl)cc1 | inactive | – | inactive | inactive | inactive | inactive | inactive | inactive | – | –
38 | O=S(=O)(c1ccc(Cl)cc1)c1ccc(Cl)cc1 | inactive | 41.1 µM (active) | – | 22 µM (active) | – | inactive | inactive | – | – | –
